Assay results: article PMC7862700, “An all-to-all approach to the identification of sequence-specific readers for epigenetic DNA modifications on cytosine”

What was measured:
Experiment in all cases: DAPPL (digital affinity profiling via proximity ligation, sequencing); 10 mM Tris-HCl pH 7.5, 50 mM NaCl, 1 mM DTT, 4% glycerol, room temperature, 30 min; GST-TFs on glutathione beads, 16-mer random dsDNA library, 0.1% formaldehyde crosslink after washing; high values mean tight binding
Conditions in all cases: protein: recombinant; tags: N-terminal GST; dsDNA, one strand shown
[1] = target: T1, ERF (Homo sapiens, UniProt P50548 1-548)
T1 sequence: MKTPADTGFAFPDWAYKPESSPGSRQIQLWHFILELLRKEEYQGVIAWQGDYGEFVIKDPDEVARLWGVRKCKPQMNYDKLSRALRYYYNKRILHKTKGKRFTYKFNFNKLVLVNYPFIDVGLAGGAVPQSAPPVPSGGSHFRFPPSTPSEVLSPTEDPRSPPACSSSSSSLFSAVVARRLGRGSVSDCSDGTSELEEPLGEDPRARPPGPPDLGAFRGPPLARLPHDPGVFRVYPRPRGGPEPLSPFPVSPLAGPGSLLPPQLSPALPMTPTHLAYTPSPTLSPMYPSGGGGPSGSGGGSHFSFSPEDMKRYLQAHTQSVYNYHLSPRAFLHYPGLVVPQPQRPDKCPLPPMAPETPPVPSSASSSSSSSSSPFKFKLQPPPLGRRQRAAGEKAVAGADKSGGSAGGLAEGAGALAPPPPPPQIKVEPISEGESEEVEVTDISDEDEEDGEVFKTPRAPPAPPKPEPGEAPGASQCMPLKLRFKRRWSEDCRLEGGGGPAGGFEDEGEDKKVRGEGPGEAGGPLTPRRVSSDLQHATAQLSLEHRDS
Method in brief: (§1)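 Binding signal is each hexamer's read frequency for a factor divided by its frequency in the tag-only sample. The factors were GST-fused human transcription factors from yeast, captured on glutathione beads, DNA-barcoded and pooled with that sample. Pools were incubated with 200 nmole of a random double-stranded 16-mer DNA library in Tris/NaCl/DTT/glycerol buffer at room temperature for 30 min, then washed, crosslinked with 0.1% formaldehyde, proximity-ligated with BsaI/T4 ligase (1 h, 37 °C), PCR-amplified and sequenced on an Illumina NextSeq500.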

[2] = target: T2, ETV3L (Homo sapiens, UniProt Q6ZN32 1-361)
T2 sequence: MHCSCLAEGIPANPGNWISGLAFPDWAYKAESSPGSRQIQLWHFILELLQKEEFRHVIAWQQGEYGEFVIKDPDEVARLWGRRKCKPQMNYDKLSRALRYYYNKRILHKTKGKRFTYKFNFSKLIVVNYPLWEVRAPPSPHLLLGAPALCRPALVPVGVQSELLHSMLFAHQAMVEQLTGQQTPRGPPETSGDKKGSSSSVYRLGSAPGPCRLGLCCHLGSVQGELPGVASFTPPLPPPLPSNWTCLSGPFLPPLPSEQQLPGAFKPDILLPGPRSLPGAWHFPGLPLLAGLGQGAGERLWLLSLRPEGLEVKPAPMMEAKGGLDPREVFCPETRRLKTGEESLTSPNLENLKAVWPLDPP
Method in brief: as §1

[3] = target: T3, ETS2 (Homo sapiens, UniProt P15036 1-469)
T3 sequence: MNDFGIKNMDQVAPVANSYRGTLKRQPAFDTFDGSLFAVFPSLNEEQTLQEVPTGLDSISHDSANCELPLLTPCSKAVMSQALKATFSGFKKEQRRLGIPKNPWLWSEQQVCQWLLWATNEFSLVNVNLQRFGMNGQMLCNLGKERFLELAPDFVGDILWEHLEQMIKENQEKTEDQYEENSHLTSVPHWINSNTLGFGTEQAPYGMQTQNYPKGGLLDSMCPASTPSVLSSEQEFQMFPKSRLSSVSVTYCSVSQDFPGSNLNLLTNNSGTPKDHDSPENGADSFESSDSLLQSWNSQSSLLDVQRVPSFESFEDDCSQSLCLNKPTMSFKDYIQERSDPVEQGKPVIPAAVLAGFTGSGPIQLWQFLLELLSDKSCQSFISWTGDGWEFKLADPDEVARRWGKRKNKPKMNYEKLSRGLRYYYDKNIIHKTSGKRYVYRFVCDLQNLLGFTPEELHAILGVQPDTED
Method in brief: as §1

[4] = target: T4, SPDEF (Homo sapiens, UniProt O95238 1-335)
T4 sequence: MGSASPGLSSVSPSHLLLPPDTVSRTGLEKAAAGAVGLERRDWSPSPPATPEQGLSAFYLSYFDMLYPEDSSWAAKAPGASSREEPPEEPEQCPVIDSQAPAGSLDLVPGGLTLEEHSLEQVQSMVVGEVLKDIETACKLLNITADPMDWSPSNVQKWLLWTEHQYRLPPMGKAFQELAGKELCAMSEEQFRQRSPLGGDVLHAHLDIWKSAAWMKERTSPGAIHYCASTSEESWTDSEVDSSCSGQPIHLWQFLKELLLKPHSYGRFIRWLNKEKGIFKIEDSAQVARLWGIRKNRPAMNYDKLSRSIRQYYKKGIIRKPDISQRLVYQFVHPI
Method in brief: as §1

[5] = target: T5, ETV7 (Homo sapiens, UniProt Q9Y603 1-341)
T5 sequence: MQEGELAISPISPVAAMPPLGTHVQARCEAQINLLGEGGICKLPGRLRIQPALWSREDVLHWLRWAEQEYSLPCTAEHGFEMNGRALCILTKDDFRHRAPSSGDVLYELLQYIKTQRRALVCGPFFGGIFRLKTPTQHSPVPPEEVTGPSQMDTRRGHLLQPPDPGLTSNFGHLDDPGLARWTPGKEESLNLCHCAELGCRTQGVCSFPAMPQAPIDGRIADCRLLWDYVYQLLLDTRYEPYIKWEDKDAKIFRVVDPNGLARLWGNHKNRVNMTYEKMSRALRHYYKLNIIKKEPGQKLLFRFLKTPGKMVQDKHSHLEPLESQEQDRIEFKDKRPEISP
Method in brief: as §1

[6] = target: T6, ELF5 (Homo sapiens, UniProt Q9UKW6-2 1-255)
T6 sequence: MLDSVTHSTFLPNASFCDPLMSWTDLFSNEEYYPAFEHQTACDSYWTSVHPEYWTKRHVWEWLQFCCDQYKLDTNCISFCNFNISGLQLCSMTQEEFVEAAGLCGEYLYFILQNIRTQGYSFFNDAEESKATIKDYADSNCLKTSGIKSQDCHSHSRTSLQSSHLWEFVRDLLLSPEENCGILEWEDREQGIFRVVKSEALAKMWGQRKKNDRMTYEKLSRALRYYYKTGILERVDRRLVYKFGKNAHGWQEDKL
Method in brief: as §1

[7] = target: T7, ETV3 (Homo sapiens, UniProt P41162-2 1-143)
T7 sequence: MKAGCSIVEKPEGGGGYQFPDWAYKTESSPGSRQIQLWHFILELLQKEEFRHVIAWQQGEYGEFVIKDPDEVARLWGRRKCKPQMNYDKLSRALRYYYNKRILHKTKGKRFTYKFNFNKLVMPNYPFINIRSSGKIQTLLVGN
Method in brief: as §1

[8] = target: ETV6 (Homo sapiens, UniProt P41212 1-452)
ETV6, sequence (P41212 whole entry): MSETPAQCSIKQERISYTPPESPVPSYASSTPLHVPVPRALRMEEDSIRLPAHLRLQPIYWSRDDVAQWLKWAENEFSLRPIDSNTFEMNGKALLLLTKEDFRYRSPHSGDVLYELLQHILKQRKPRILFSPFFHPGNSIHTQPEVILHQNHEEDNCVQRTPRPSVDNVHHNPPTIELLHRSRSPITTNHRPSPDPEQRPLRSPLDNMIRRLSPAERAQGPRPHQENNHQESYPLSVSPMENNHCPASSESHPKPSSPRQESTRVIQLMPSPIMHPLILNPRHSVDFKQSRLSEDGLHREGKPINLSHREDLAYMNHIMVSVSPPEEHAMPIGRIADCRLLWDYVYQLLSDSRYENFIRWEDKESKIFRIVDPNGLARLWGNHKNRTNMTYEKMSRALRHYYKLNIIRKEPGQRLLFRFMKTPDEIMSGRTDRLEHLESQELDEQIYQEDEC
Method in brief: as §1

Sequence	binding signal [1]	binding signal [2]	binding signal [3]	binding signal [4]	binding signal [5]	binding signal [6]	binding signal [7]	binding signal [8]
CTACGA	1.23 fold enrichment (6-mer frequency, TF over GST control)	1.24 fold enrichment (6-mer frequency, TF over GST control)	1.25 fold enrichment (6-mer frequency, TF over GST control)	1.17 fold enrichment (6-mer frequency, TF over GST control)	1.26 fold enrichment (6-mer frequency, TF over GST control)	1.19 fold enrichment (6-mer frequency, TF over GST control)	1.15 fold enrichment (6-mer frequency, TF over GST control)	1.16 fold enrichment (6-mer frequency, TF over GST control)
GCCTTA	1.15 fold enrichment (6-mer frequency, TF over GST control)	1.04 fold enrichment (6-mer frequency, TF over GST control)	1.15 fold enrichment (6-mer frequency, TF over GST control)	1.12 fold enrichment (6-mer frequency, TF over GST control)	1.18 fold enrichment (6-mer frequency, TF over GST control)	1.14 fold enrichment (6-mer frequency, TF over GST control)	1.08 fold enrichment (6-mer frequency, TF over GST control)	1.07 fold enrichment (6-mer frequency, TF over GST control)
GCTTCT	1.64 fold enrichment (6-mer frequency, TF over GST control)	1.37 fold enrichment (6-mer frequency, TF over GST control)	1.5 fold enrichment (6-mer frequency, TF over GST control)	1.34 fold enrichment (6-mer frequency, TF over GST control)	1.43 fold enrichment (6-mer frequency, TF over GST control)	1.56 fold enrichment (6-mer frequency, TF over GST control)	1.4 fold enrichment (6-mer frequency, TF over GST control)	1.45 fold enrichment (6-mer frequency, TF over GST control)
TATAGT	1.16 fold enrichment (6-mer frequency, TF over GST control)	1.06 fold enrichment (6-mer frequency, TF over GST control)	1.02 fold enrichment (6-mer frequency, TF over GST control)	1.02 fold enrichment (6-mer frequency, TF over GST control)	1.2 fold enrichment (6-mer frequency, TF over GST control)	1.04 fold enrichment (6-mer frequency, TF over GST control)	1.06 fold enrichment (6-mer frequency, TF over GST control)	1.09 fold enrichment (6-mer frequency, TF over GST control)
TTGAAT	1.05 fold enrichment (6-mer frequency, TF over GST control)	1.01 fold enrichment (6-mer frequency, TF over GST control)	1.06 fold enrichment (6-mer frequency, TF over GST control)	1.17 fold enrichment (6-mer frequency, TF over GST control)	1.09 fold enrichment (6-mer frequency, TF over GST control)	1.09 fold enrichment (6-mer frequency, TF over GST control)	1.02 fold enrichment (6-mer frequency, TF over GST control)	1.03 fold enrichment (6-mer frequency, TF over GST control)
TAACCC	1.17 fold enrichment (6-mer frequency, TF over GST control)	1.22 fold enrichment (6-mer frequency, TF over GST control)	1.26 fold enrichment (6-mer frequency, TF over GST control)	1.32 fold enrichment (6-mer frequency, TF over GST control)	1.31 fold enrichment (6-mer frequency, TF over GST control)	1.3 fold enrichment (6-mer frequency, TF over GST control)	1.26 fold enrichment (6-mer frequency, TF over GST control)	1.3 fold enrichment (6-mer frequency, TF over GST control)
GATTCC	1.15 fold enrichment (6-mer frequency, TF over GST control)	1.22 fold enrichment (6-mer frequency, TF over GST control)	1.14 fold enrichment (6-mer frequency, TF over GST control)	1.29 fold enrichment (6-mer frequency, TF over GST control)	1.11 fold enrichment (6-mer frequency, TF over GST control)	1.21 fold enrichment (6-mer frequency, TF over GST control)	1.24 fold enrichment (6-mer frequency, TF over GST control)	1.14 fold enrichment (6-mer frequency, TF over GST control)
CTCTTT	1.39 fold enrichment (6-mer frequency, TF over GST control)	1.53 fold enrichment (6-mer frequency, TF over GST control)	1.41 fold enrichment (6-mer frequency, TF over GST control)	1.53 fold enrichment (6-mer frequency, TF over GST control)	1.5 fold enrichment (6-mer frequency, TF over GST control)	1.42 fold enrichment (6-mer frequency, TF over GST control)	1.53 fold enrichment (6-mer frequency, TF over GST control)	1.4 fold enrichment (6-mer frequency, TF over GST control)
